Reference: PubChem BioAssay

How the values were obtained:
[1] = system: Botulinum neurotoxin type F light chain protease (Clostridium botulinum); assay: Botulinum neurotoxin type F light chain protease inhibition, multiplex microsphere flow cytometry, validation set (AID 588459); details: multiplex microsphere protease substrate cleavage assay, at 10 µM, stronger effect = higher value
[2] = target: Botulinum neurotoxin type A (Clostridium botulinum) (UniProt P0DPI0); assay: BoNT/A light chain protease inhibitors, biochemical, multiplex microsphere flow cytometry, validation set (AID 588460); details: at 10 µM, stronger effect = higher value
Chain of Botulinum neurotoxin type A (Clostridium botulinum) (P0DPI0 whole entry, looked up): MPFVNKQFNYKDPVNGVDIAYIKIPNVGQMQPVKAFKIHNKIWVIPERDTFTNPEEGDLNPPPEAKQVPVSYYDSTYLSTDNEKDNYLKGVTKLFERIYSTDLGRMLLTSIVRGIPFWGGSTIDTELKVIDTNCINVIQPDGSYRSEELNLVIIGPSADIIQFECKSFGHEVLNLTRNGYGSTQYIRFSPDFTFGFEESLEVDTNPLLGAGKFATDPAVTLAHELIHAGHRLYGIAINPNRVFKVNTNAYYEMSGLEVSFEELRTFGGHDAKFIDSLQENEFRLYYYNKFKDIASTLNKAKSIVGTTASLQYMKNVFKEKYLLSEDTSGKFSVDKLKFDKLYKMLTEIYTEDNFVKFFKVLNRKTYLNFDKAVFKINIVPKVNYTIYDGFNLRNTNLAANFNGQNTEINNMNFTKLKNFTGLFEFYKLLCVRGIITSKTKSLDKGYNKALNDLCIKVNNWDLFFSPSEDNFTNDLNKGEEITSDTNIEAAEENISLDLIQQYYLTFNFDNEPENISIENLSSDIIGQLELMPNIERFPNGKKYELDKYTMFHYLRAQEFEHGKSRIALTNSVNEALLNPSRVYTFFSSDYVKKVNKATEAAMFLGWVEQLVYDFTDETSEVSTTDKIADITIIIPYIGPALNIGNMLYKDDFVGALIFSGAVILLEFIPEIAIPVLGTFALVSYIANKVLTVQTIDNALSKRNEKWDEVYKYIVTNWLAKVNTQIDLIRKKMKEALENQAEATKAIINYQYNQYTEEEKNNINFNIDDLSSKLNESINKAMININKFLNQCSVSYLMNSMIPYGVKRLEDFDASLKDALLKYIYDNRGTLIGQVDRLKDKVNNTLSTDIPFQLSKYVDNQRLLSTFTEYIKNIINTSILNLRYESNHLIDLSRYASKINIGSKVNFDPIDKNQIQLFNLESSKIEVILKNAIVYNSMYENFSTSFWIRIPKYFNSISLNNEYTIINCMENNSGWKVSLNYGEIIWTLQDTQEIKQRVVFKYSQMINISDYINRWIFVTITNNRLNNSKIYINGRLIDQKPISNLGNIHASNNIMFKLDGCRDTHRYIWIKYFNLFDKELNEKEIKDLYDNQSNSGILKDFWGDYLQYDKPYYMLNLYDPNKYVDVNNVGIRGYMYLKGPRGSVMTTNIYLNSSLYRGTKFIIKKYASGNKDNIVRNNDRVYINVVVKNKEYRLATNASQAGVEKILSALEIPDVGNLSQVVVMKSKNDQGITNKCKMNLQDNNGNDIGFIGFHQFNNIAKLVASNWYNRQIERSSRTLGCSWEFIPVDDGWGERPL

[3] = target: Lethal factor (Bacillus anthracis) (UniProt P15917); assay: Lethal factor protease inhibitors, Bacillus anthracis, multiplex microsphere cleavage assay, validation set (AID 588461); details: flow cytometry, at 10 µM, stronger effect = higher value
Chain of Lethal factor (Bacillus anthracis) (P15917 whole entry, looked up): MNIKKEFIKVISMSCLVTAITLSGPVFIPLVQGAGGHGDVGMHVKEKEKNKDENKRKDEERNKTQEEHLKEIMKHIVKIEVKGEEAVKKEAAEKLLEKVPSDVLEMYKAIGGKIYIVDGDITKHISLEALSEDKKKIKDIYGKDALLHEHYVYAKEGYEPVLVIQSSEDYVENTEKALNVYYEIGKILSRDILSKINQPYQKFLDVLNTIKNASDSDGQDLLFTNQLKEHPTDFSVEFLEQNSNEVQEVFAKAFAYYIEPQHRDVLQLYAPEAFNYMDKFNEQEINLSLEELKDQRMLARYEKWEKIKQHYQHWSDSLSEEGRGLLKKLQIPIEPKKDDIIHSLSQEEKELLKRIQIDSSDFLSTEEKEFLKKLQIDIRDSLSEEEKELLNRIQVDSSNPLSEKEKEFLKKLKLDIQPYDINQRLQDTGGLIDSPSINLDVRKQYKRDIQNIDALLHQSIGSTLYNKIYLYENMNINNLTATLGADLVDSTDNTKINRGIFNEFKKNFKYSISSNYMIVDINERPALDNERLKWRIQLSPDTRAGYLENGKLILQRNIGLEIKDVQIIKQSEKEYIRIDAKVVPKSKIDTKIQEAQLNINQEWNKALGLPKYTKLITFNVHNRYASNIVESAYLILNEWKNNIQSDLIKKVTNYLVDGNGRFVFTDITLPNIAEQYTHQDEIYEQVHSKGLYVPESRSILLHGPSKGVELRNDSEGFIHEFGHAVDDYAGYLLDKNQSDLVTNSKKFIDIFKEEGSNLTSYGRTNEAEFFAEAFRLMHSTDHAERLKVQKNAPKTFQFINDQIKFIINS

Measured: inhibition

CC1=NS(=O)(=O)c2cc(Cl)ccc2N1
inactive: [1] 1.4% | [2] -0.3% | [3] -1.8%

CCOc1ccccc1Oc1coc2cc(OCC(=O)O)ccc2c1=O
inactive: [1] 0% | [2] 1.4% | [3] 0.2%

O=C(O)c1cccnc1
inactive: [1] 1.8% | [2] 2% | [3] 2.5%

Cc1oc2c(C)c3oc(=O)c4c(c3cc2c1C)CCCC4
inactive: [1] 0.8% | [2] -0.2% | [3] 1.3%

CN(C)CCOC(c1ccccc1)c1ccccc1
inactive: [1] -0.7% | [2] 0.3% | [3] -5%

O=C(OCC1CCCN2CCCCC12)c1ccc2c(c1)OCO2 (stereo unspecified)
inactive: [1] -1.9% | [2] -1.6% | [3] -6.7%

CN=C(NC#N)NCCSCc1nc[nH]c1C
inactive: [1] -0.4% | [2] 0.9% | [3] -3.5%

O=c1ccc2c(o1)/C(=C/C=C(Cl)Cl)CCC2
inactive: [1] -0.9% | [2] -0.6% | [3] -2%

O=C(O)CCSc1nc2ccccc2s1
inactive: [1] -0.7% | [2] -1.2% | [3] -9.8%

CC(C)(C)C(=O)NC(=S)NNC(=O)c1ccncc1
inactive: [1] 8.3% | [2] 2.9% | [3] -3.3%

C[C@]12C=CC(=O)C=C1CCC1C3CC[C@](O)(C(=O)CO)[C@@]3(C)CC3OC312 (stereo partly specified)
inactive: [1] -1.8% | [2] -2.7% | [3] -7.3%

COc1ccc(OC(C)C(=O)Nc2ccccc2F)cc1 (stereo unspecified)
inactive: [1] 0.8% | [2] -0.2% | [3] 1.9%

COc1ccccc1C(=O)Oc1ccc2c(c1)O/C(=C\c1ccncc1)C2=O
inactive: [1] -0.7% | [2] 0.7% | [3] -8.2%

O=C(CCc1ccccc1)Nc1ccccc1C(F)(F)F
inactive: [1] 0.7% | [2] -0.1% | [3] 0.5%

Cc1ccc(S(=O)(=O)N[C@@H](Cc2ccccc2)C(=O)CCl)cc1
inactive: [1] -3.3% | [2] 1.2% | [3] 3.4%

CSCC[C@H](NC(=O)NC1CCCC1)C(=O)O
inactive: [1] 0.9% | [2] 0.2% | [3] -0.2%

O=C(OCCN1CCOCC1)c1cccs1
inactive: [1] -2.8% | [2] -0.9% | [3] -1.2%

Cc1ccc(Nc2ncccc2C(=O)O)cc1C
inactive: [1] 0.8% | [2] -0.2% | [3] -6.3%

CCOC(=O)N1c2ccccc2C=CC1OCC (stereo unspecified)
inactive: [1] -1.1% | [2] -0.5% | [3] 3.6%

Cc1csc(CCc2nc(C)cs2)n1
inactive: [1] 1.4% | [2] 0.2% | [3] -2.1%

O=C(OCC(O)C(O)COC(=O)c1ccccc1)c1ccccc1 (stereo unspecified)
inactive: [1] -0.4% | [2] 0.6% | [3] 2.1%

CC(=O)Nc1ccccc1O
inactive: [1] 1.5% | [2] -1.1% | [3] -1.7%

CCn1c(/C=C/c2ccccc2)nc2ccccc2c1=O
inactive: [1] 2.4% | [2] -1.7% | [3] 7.2%

CCC(C)NCCOCCOc1ccc(Cl)c2ccccc12 (stereo unspecified)
inactive: [1] -2.3% | [2] 1.8% | [3] -6.5%

CCNC(=S)N1CCN(CCN2C(=O)c3cccc4cccc(c34)C2=O)CC1
inactive: [1] 5.8% | [2] 3.7% | [3] 10.2%

CN1CCCC(OC(=O)c2ccc3c(c2)OCCO3)C1 (stereo unspecified)
inactive: [1] 1% | [2] 0.8% | [3] -2.2%

O=C(N1CCCCC1)C1(c2ccccc2)CCOCC1
inactive: [1] 1.7% | [2] 1.3% | [3] -2.1%

O=C(Nc1nc2ccccc2s1)c1ccc(F)cc1
inactive: [1] -5.1% | [2] -1.5% | [3] -5.8%

Cc1ccc(CSCC(=O)N2CCCC2)cc1
inactive: [1] 2.8% | [2] -0.3% | [3] 0%

N=C1C(c2ccccc2)=C(O)CN1CCCO
inactive: [1] -2.6% | [2] -1.3% | [3] -5%

COc1ccc(C2=NOC(COc3ccc4c(C)cc(=O)oc4c3)C2)c(OC)c1 (stereo unspecified)
inactive: [1] -0.4% | [2] 1.7% | [3] 0%

O=C(NCc1ccccc1Cl)NC(=O)c1ccccc1
inactive: [1] -1.4% | [2] 0.8% | [3] 6.8%
